Test systems include DU-145 prostate; K-562 leukemia; MALME-3M melanoma; MDA-MB-231 breast; RXF 393 renal; SF-268 CNS; SF-295 CNS; SF-539 CNS; UACC-257 melanoma; M14 melanoma.
What all share (test): NCI-60 one-dose screen, 48 h (100 = growth as untreated, 0 = no growth, -100 = all killed)
Conditions in all cases: 10 µM unless noted

This is part of a sample that, as a whole, favours compounds with a hit. Of some 83,000 tested, about 20% had one in any assay.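 Treatment: one concentration, 48 hours, 96-well format. Scoring: percent growth, with anything below 10 considered active.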 Values without a mark were called inactive. The source made the active and inactive calls.

With `Nc1n[nH]c2cccc(C#Cc3cccc(C(=O)Nc4cccc(C(F)(F)F)c4)c3)c12`, the growth in the assay on DU-145 prostate is 74.9%; in the assay with K-562 leukemia it was 8.36% (active); in the assay on MALME-3M melanoma it was 10.4%; in the assay on MDA-MB-231 breast, 53.6%; in the assay on RXF 393 renal, 65.9%; in the assay on SF-268 CNS it was 56.4%. Moreover, the growth with SF-295 CNS is 81.6%; with SF-539 CNS, 39%; with UACC-257 melanoma, 73.2%; in the assay with M14 melanoma it was 39.2%.

On to `N#C/C(=C\c1ccc([N+](=O)[O-])s1)c1nc2cc(Cl)ccc2s1`, for which the growth with DU-145 prostate was 57.4%; with K-562 leukemia it was 1.75% (active); in the assay with MALME-3M melanoma, -57.1% (active); in the assay with MDA-MB-231 breast, -47.2% (active); in the assay on RXF 393 renal it was 6.88% (active); in the assay with SF-268 CNS, 27.9%. Also, the growth in the assay on SF-295 CNS was 91.7%; in the assay on SF-539 CNS, -35% (active); with UACC-257 melanoma it was 55.6%; with M14 melanoma, -78.1% (active).

In the case of `C=C1C(=O)O[C@H]2[C@H]1CC/C(COC(=O)NCCc1c[nH]c3ccc(OC)cc13)=C\CC[C@@]1(C)O[C@@H]21`, the growth was 10.6% with DU-145 prostate; 3.56% (active) in the assay on K-562 leukemia; -37.2% (active) with MALME-3M melanoma; 39.1% in the assay with MDA-MB-231 breast; -81.7% (active) with RXF 393 renal; 60.1% in the assay with SF-268 CNS. The growth with SF-295 CNS was 86.2%; in the assay with SF-539 CNS it was -24.7% (active); in the assay with UACC-257 melanoma, 30.6%; in the assay on M14 melanoma it was 14.1%.

Take `COc1ccc(C/C(=C(\C)c2ccc(OCCN3CCCC3)cc2)c2ccc(OCCN3CCCC3)cc2)cc1`: the growth was 70% in the assay with DU-145 prostate; -64.1% (active) with K-562 leukemia; 47.1% in the assay with MALME-3M melanoma; 17.8% in the assay with MDA-MB-231 breast; 55.7% in the assay on RXF 393 renal; 69.9% with SF-268 CNS. The growth was 34.2% in the assay on SF-295 CNS, 29.9% in the assay with SF-539 CNS, 63.9% with UACC-257 melanoma and -64.8% (active) with M14 melanoma.

In the case of `C=CC(=O)N[C@@H](/C=C/C(=O)OCC)Cc1ccc(-c2cc(Cl)cc(Cl)c2)cc1`, the growth in the assay on DU-145 prostate is 16.9%; with K-562 leukemia it was 8.57% (active); in the assay on MALME-3M melanoma it was 4.14% (active); in the assay with MDA-MB-231 breast it was 9.36% (active); in the assay on RXF 393 renal, -10.1% (active); with SF-268 CNS, 32.1%. For the same compound, the growth with SF-295 CNS is 21.8%; with SF-539 CNS, 56.8%; in the assay on UACC-257 melanoma, -2.68% (active); in the assay on M14 melanoma it was 24.7%.

Consider `COc1ccc(C(=O)Nc2cccc(C3CCc4c(cc(OC)c(OC)c4OC)O3)c2)cc1` (stereo not given), for which the growth is 69.9% in the assay with DU-145 prostate; 16.8% with K-562 leukemia; 46.2% in the assay on MALME-3M melanoma; 63.1% in the assay with MDA-MB-231 breast; 81.1% in the assay with RXF 393 renal; 52.7% in the assay on SF-268 CNS. Besides, the growth in the assay on SF-295 CNS is 42.2%; in the assay with SF-539 CNS, 61.3%; in the assay on UACC-257 melanoma it was 52%; with M14 melanoma, 34.2%.

On to `Cn1ccc2c1CC1CN(Cc3ccco3)C(=O)C1C2C(=O)O` (stereo not given), for which the growth in the assay on DU-145 prostate was 89.2%; with K-562 leukemia, 97.4%; with MALME-3M melanoma it was 98.5%; in the assay on MDA-MB-231 breast, 97.1%; in the assay on RXF 393 renal it was 111%; in the assay with SF-268 CNS, 92.6%. The growth in the assay on SF-295 CNS is 100%; with SF-539 CNS, 96.3%; with UACC-257 melanoma, 97%; with M14 melanoma it was 103%.

`Cc1cc(C)c(S(=O)(=O)Oc2ccccc2[N+](=O)[O-])c(C)c1`: the growth in the assay on DU-145 prostate is 15.7%; in the assay with K-562 leukemia it was 22.1%; in the assay on MALME-3M melanoma it was 21%; in the assay with MDA-MB-231 breast, 33.2%; in the assay on RXF 393 renal, 4.44% (active); in the assay with SF-268 CNS, 37.2%. The growth is -7.8% (active) in the assay on SF-295 CNS, -8.46% (active) in the assay on SF-539 CNS, 32.4% in the assay on UACC-257 melanoma and 14.2% with M14 melanoma.

Take `CC1(C)CC(=O)C2=C(C1)N(c1ccc(F)cc1F)C(N)=C(C#N)C2c1cc(Br)ccc1F` (stereo not given): the growth is 95.4% in the assay on DU-145 prostate; 87.6% in the assay on K-562 leukemia; 99% in the assay with MALME-3M melanoma; 96.4% in the assay on MDA-MB-231 breast; 103% in the assay on RXF 393 renal; 103% with SF-268 CNS. In addition, the growth in the assay on SF-295 CNS is 105%; in the assay on SF-539 CNS it was 87.8%; with UACC-257 melanoma it was 101%; in the assay with M14 melanoma it was 85.1%.

For the compound `Cc1cccc(NC(=O)Nc2ccc(-n3cnc4cc(-c5ccc(O)cc5)ccc43)cc2)c1`, the growth in the assay on DU-145 prostate was 33.9%; with K-562 leukemia, 14.2%; in the assay with MALME-3M melanoma it was 28.4%; in the assay with MDA-MB-231 breast it was 47.3%; with RXF 393 renal, 58.4%; in the assay on SF-268 CNS, 42.3%. In addition, the growth in the assay on SF-295 CNS is 18.4%; in the assay on SF-539 CNS it was 29.1%; with UACC-257 melanoma it was 32.3%; in the assay with M14 melanoma it was 21.4%.

In the case of `O=C(NCCc1ccccc1)Nc1ccc2cc3ccc(NC(=O)NCCc4ccccc4)cc3nc2c1`, the growth with DU-145 prostate was 29.2%; in the assay with K-562 leukemia it was 1.41% (active); in the assay on MALME-3M melanoma, -13.8% (active); in the assay with MDA-MB-231 breast it was -17.5% (active); with RXF 393 renal, -21.5% (active); with SF-268 CNS, -54.2% (active). Moreover, the growth was 0.203% (active) with SF-295 CNS, -61.7% (active) with SF-539 CNS, 85.6% in the assay with UACC-257 melanoma and 33.8% with M14 melanoma.

`COc1ccc(/C=C2\Oc3cc(OCCCCCN4CCCCC4)ccc3C2=O)cc1OC`: the growth in the assay on DU-145 prostate was 89.6%; with K-562 leukemia it was -54.6% (active); in the assay on MALME-3M melanoma, 83.7%; in the assay on MDA-MB-231 breast, 86.7%; with RXF 393 renal, 76.3%; in the assay on SF-268 CNS, 87.2%. For the same compound, the growth in the assay with SF-295 CNS is 98.6%; with SF-539 CNS, 81.1%; with UACC-257 melanoma, 87.4%; in the assay with M14 melanoma it was 89.1%.

Turning to `COc1cc2oc(-c3cccc(C(=O)Nc4ccc(Cl)cc4)c3)cc(=O)c2c(O)c1OC`, the growth with DU-145 prostate was 62.9%; in the assay on K-562 leukemia it was 69.4%; in the assay with MALME-3M melanoma it was 68.4%; in the assay with MDA-MB-231 breast, 55.8%; in the assay with RXF 393 renal it was 41.3%; with SF-268 CNS, 28.6%. The growth was 52% with SF-295 CNS, 55% in the assay with SF-539 CNS, 83.2% in the assay on UACC-257 melanoma and 69.8% in the assay with M14 melanoma.

Source of the values: PubChem BioAssay (NCI).
